# Screens from PubChem.
# TDP1 cell noCPT: qHTS for Inhibitors of human tyrosyl-DNA phosphodiesterase 1 (TDP1): qHTS in cells in absence of CPT; DT40 Tdp1-/- hTDP1 cells, no CPT, ATP luminescence, 48 h; Potency, µM (titrated, usually from 46.2 µM), inactives show top-dose activity change, negative = growth inhibition, most hits filed as inhibitors; actives 15% (n = 420,000); AID 686978, 2013; note: potency is the fitted concentration of half-maximal effect; nearly all actives have a fitted effect of over 55% in size
#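 No-CPT arm: Tdp1-/-;hTDP1 DT40 cells (400/well) plus compounds, incubated ≥48 hr at 37 °C. Readout CellTiter-Glo luminescence.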
# IL1B secr inh: inhibitors of inflammasome signaling (IL-1 beta secretion) | THP-1 LPS/ATP IL-1B secretion, AlphaLISA, 16 h; active compounds read low | activity change, % at 57.5 µM | actives 4.7% (n = 360,000) | AID 743279; in the data active = activity change below about -50%; inconclusive = mostly about -30% to -49%
#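 Secreted IL-1B measured by AlphaLISA bead assay after 16 h compound exposure of THP-1 cells; compounds (final up to 57.5 uM) added 1 h before LPS (250 ng/mL) and ATP (1.25 mM) stimulation; lower signal means less secretion.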
# HT1080 IDH1KD tx: kills HT-1080 cells with IDH1 knockdown; HT-1080 IDH1 knockdown viability, ATP luminescence, 48 h; Potency, µM (series often up to 46.1 µM), for inactives: at the top dose activity, negative = toxicity, most hits filed as cytotoxic; actives 2% (n = 360,000);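 note: potency is the fitted concentration of half-maximal effect; 0% = DMSO wells and -100% = cell-free medium wells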
#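 HT-1080-IDH1KD cells (IDH1 knocked down), 750/well in RPMI with 5% FBS, treated with compound 48 h at 37 degrees C. Viability by CellTiter-Glo luminescence, normalised to DMSO and no-cell wells; concentration-response curves classed.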
# DT40 TDP1 CPT: growth inhibition of DT40 Tdp1-/-;hTDP1 cells with camptothecin (screen for TDP1 inhibitors); chicken DT40 Tdp1-/-;hTDP1 cells + 20 nM CPT, ATP luminescence, 48 h; Potency, µM (highest dose often 46.2 µM), inactives show top-dose activity change, negative = growth inhibition, actives largely listed as inhibitors; actives 12% (n = 420,000); AID 686979; note: potency is the fitted concentration of half-maximal effect; nearly all actives have a fitted effect of over 55% in size
#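 Cell growth measured by CellTiter-Glo luminescence after a minimum 48 h, 37 C compound exposure with 20 nM CPT in Tdp1-knockout DT40 cells stably expressing hTDP1, seeded 400/well; qHTS titration format.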
# HT1080-NT tox: kills 2HG-producing HT-1080-NT fibrosarcoma cells | HT-1080-NT fibrosarcoma viability, CellTiter-Glo ATP luminescence, 48 h | Potency, µM (titrated, usually from 46.1 µM), for inactives: at the highest dose activity, negative = less viability, most hits filed as cytotoxic | actives 1.6% (n = 360,000) | AID 686970;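 note: NT is the 2HG producing partner of a matched IDH1 knockdown line; potency is the fitted concentration of half-maximal effect; 0% = DMSO-treated cells and -100% = media-only wells without cells; nearly all actives have a fitted effect of over 55% in size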
#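 Fibrosarcoma NT cells, 750 per well in 5% FBS RPMI, were exposed to compound for 48 hours. Viability: CellTiter-Glo luminescence.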
# The depositor's hits bear a star; u = inconclusive; x = no result shown; [ ] = another dose, or the depositor's remark. Shown are actives, neighbours in structure and some others; about 19% of the full set was active somewhere. Unless noted, calls come from the whole dose curve; as a rule, active = well fitted curve in the direction sought with a large enough effect; inconclusive = small, poorly fitted or top-dose-only effect, or another doubt; inactive = no such curve, though single readings can be large; an effect the other way counts as inactive or inconclusive. Unless noted, % is set by controls: 0 for no effect and ±100 for the full control effect.
SMILES,TDP1 cell noCPT,IL1B secr inh,HT1080 IDH1KD tx,DT40 TDP1 CPT,HT1080-NT tox
O=C(CCCN1C(=O)c2ccccc2C1=O)N1CCc2ccccc2C1,7%,27,-2%,-20%,3%
CCn1c(=O)cc(SCC(=O)NCc2ccc(Cl)cc2)c2ccccc21,21µM*,x,x,10µM*,x
Cc1cc2nc(/C=C/c3cccnc3)[nH]c2cc1C,0.018µM*,6,0.58µM*,0.018µM*,0.52µM*
Clc1ccc(Cn2ncc3c(N4CCCC4)ncnc32)cc1,u,u,-1%[9.24 µM],-13%,-6%
CC1=C(C(=O)Nc2ccccc2C)C(c2ccccn2)n2ncnc2N1 (stereo not drawn),-1%,x,x,2%,x
CCCCNCc1cc(OCC)c(OCC)cc1Br,u,0,0%,-7%,-13%
O=C(CSc1nnc(CNC(=O)c2cccs2)o1)c1ccc(Cl)cc1,u,-58*,-7%,21µM*,-8%
COc1cc2c(cc1OC)C(c1ccccc1)N(S(C)(=O)=O)CC2 (stereo not drawn),1%,-11,10%,-22%,6%
CC(Oc1cccc(Cl)c1)C(=O)Nc1cc(S(=O)(=O)N2CCOCC2)ccc1N1CCCCC1 (stereo not drawn),21µM*,25,-12%,u,-29%
Nc1ccc2c(c1)[nH]c(=O)c1cc(N)ccc12,u,-5,-8%,-27%,0%
O=S(=O)(c1ccc(Cl)c(NC(=S)Nc2cccc(O)c2)c1)N1CCOCC1,-23%,-12,-2%,8%,1%
COc1cc(C(=O)Nc2cccc(OCc3cc(=O)n4cc(C)sc4n3)c2)cc(OC)c1OC,-30%,x,x,-29%,x
CC(C)c1ccc(NC(=O)CSC2=Nc3ccccc3C3=NC(CCC(=O)NCc4ccco4)C(=O)N23)cc1 (stereo not drawn),-4%,x,x,-15%,x
CN(C)c1ccc(/C=C/C(=O)c2cccc(Br)c2)cc1,21µM*,u,u,15µM*,-4%
C/C(=N\NC(=O)c1cc(-c2cccnc2)nc2ccccc12)c1ccc(O)cc1O,10µM*,49,u,12µM*,u
Cc1ccc(C)c(NCC(O)c2ccccc2)c1 (stereo not drawn),0%,-19,-1%,-2%,-2%
O=C1C(Cc2ccccc2)Nc2ncnc(N3CCc4ccccc4C3)c2N1Cc1ccc(Cl)cc1 (stereo not drawn),u,-94*,u,u,u
CC(C)[C@H](N)c1nnc(SCC(=O)c2ccc(Cl)cc2)o1,13µM*,-10,-2%,12µM*,5%
O=C(O)CCC(=O)Nc1cccc(-c2nnc(-c3ccccc3)o2)c1,-1%,-4,1%,14%,2%
COc1ccc2c(c1)C(=O)Cc1ccccc1O2,21µM*,-11,16%,-9%,-11%
CCCCCCCCCCCCCCCCCCNC(=O)OC1CCN(C(=O)OC[C@H](COC(=O)N(Cc2cccc[n+]2CC)C(=O)c2ccccc2OC)OC)CC1,12µM*,x,x,12µM*,x
CN(C(=O)COC(=O)c1cnc(Cl)c(Cl)c1)C1CCS(=O)(=O)C1 (stereo not drawn),-25%,-86*,22%,-25%,0%
N#CCC(CNc1ncc(C(F)(F)F)cc1Cl)OC(=O)c1cccc([N+](=O)[O-])c1 (stereo not drawn),u,-12,-7%[9.24 µM],u,u
C[C@@H]1CC2=C(C(=O)OC(C)(C)O2)[C@H](c2ccc(Cl)cc2)O1,u,29,15%,-24%,7%
CCN(CC)C(=O)CSc1nc2cc(OC)c(OC)cc2c(=O)n1Cc1ccc(Cl)cc1,18µM*,-53*,-28%,u,-21%
SMILES,TDP1 cell noCPT,IL1B secr inh,HT1080 IDH1KD tx,DT40 TDP1 CPT,HT1080-NT tox
C#CCOCCOCCOCCNc1nc(N2CCN(C(=O)CCCCCCCCCCNC(=O)[C@H](CCCCN)n3cc(CCO)nn3)CC2)nc(N2CCN(C(=O)CCCCCCCCCCNC(=O)[C@H](CCCCN)n3cc(C[C@@H](C)CC)nn3)CC2)n1,u,-20,u,u,u
O=C(COC(=O)c1ccc2ccccc2c1)NCc1ccccc1,-2%,21,7%,-6%,0%
Cc1cccc(N(CC(=O)NC2CCCC2)C(=O)CCC(=O)Nc2cc(C)on2)c1,-20%,8,1%,0%,-6%
O=C(NCc1ccccc1)NC(=O)c1ccccc1F,5%,10,4%,-5%,6%
COc1ccc(NC(=O)Cn2c([N+](=O)[O-])cnc2C)c(OC)c1,-27%,-4,1%,-12%,1%
COc1ccc(C(=O)N2CCC[C@@]3(CCN(C)C3)C2)cc1,-18%,x,x,-7%,x
CCCNC(=S)N1CCC(C(=O)c2ccc(Cl)cc2)CC1,u,29,-14%,23µM*,0%
COc1ccc(N2CCN(C(=O)CCn3cnc4onc(-c5ccc(F)cc5)c4c3=O)CC2)cc1,u,x,x,23µM*,x
Cc1cc(OCC(=O)Nc2ccc(N3CCN(C(=O)c4ccco4)CC3)cc2)cc(C)c1Cl,10µM*,-4,3%,9.2µM*,0%
CCOc1ccc(Nc2nc(Nc3ccc(O)cc3)nc(C)c2[N+](=O)[O-])cc1,u,26,-17%,-20%,-22%
CCCCCCCC[n+]1cccc(C(=O)N(CC)CC)c1,u,-6,-5%,-26%,5%
COc1ccc(N(CC(=O)N2CCN(c3ccccc3)CC2)S(=O)(=O)c2ccccc2)cc1,18µM*,-6,-1%,16µM*,-16%
CC(/C=C1\SC(=S)N(CC(=O)O)C1=O)=C\c1ccccc1,10%,-10,19%,-13%,9%
COc1ccc(CCn2c(C)cc(C(=O)COC(=O)c3cnccn3)c2C)cc1,12%,-10,3%,-5%,18%
CNC(=O)C1(C)CCN1C(=O)Cc1ccc(C(C)C)cc1 (stereo not drawn),-18%,17,22%,-1%,u
CCN(Cc1ccccc1)C(=O)Cn1c(=O)n(-c2ccc(C)c(C)c2)c(=O)c2c(C)c(C)sc21,u,x,x,21µM*,x
Cc1ccc(C)c(-n2c(-c3ccc(Br)cc3)csc2=NC(=O)c2ccccc2F)c1,4.6µM*,14,9%,12µM*,20%
COc1ccc(C(C#N)=C2C=C(Cl)C(=NO)C=C2Cl)cc1,2.6µM*,-6,-10%,3.3µM*,-16%
CC(C)Cc1ccc(C(C)C(=O)Nc2cccnc2)cc1 (stereo not drawn),3.7µM*,46,u,2.3µM*,u
